Assay outcomes deposited in PubChem by National Center for Advancing Translational Sciences (NCATS).
Tb PFK block – inhibitors of T. brucei phosphofructokinase | O15648 | 330,000 tested, 0.17% active | T. brucei PFK, ADP-Glo luminescence | Potency, µM (doses to about 57.5 µM), hits mostly inhibitors; also: nearly all actives have a fitted effect of over 60% in size
Target sequence (O15648 whole entry, looked up): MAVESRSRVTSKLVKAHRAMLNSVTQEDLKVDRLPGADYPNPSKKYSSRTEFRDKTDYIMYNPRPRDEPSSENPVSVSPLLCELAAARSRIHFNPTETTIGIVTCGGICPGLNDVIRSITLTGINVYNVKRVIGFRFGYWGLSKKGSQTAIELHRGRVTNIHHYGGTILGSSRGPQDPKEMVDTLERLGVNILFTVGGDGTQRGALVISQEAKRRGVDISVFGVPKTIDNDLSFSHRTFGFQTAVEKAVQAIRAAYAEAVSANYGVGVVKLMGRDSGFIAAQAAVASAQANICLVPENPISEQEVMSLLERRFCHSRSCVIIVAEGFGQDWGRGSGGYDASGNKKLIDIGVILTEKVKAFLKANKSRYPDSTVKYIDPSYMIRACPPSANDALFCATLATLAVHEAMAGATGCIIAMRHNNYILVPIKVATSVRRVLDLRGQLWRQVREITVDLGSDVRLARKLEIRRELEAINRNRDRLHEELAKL
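Compounds were pin-transferred as a titration series up to 57 uM into substrate buffer (0.5 mM F6P, 0.1 mM ATP, pH 8.0), then 1.25 nM PFK was added and reactions ran 45 min before ADP-Glo detection.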
PLK1 PBD inh – inhibitors of human PLK1 polo-box domain binding; Plk1 PBD binding of FITC phosphopeptide, fluorescence polarization; Potency, µM, hits mostly inhibitors; AID 720504; P53350; 360,000 tested, 2.8% active; also: series mostly up to about 57 µM; nearly all actives have a fitted effect of over 65% in size
BRCA1 expr act – increases BRCA1 expression | Potency, µM (highest dose often 46.1 µM), hits mostly activators | MCF7-BRCA1-FFLuc reporter, luminescence, 48 h; response scale: scaled: vehicle 0%, 10 µM genistein 100% | 380,000 tested, 1.1% active; also: nearly all actives have a fitted effect of over 80% in size
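Reporter cells (MCF7, BRCA1 promoter-firefly luciferase) received library compounds across a concentration series for 48 h. End-point luminescence was measured and concentration-effect curves derived after normalization.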
VDR inhibitor – blocks the human vitamin D receptor | P11473 | 400,000 tested, 0.93% active | Potency, µM, actives largely listed as inhibitors | VDR-SRC2-3 peptide fluorescence polarization, 2 h | AID 504847
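Signal is fluorescence polarization, reporting how far test compounds block the interaction of VDR with the SRC2-3 coregulator peptide after a 2 h room-temperature incubation.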
Each line names hits and unclear results; the compound was inactive in the other large screens. Sampled rows, rich in hits. Any-hit rate of the full collection: about 3.9%. Calls follow the shape of the dose curve; as a rule, active = well fitted curve in the direction sought with a large enough effect; inconclusive = small, poorly fitted or top-dose-only effect, or another doubt; inactive = no such curve, though single readings can be large; an effect the other way counts as inactive or inconclusive.

Cc1cccc(C(=O)NCC(=O)OCc2cc(=O)n3nc(C4CC4)sc3n2)c1	none (no result: Tb PFK block, PLK1 PBD inh)
CN1CCc2c(sc(/N=C/c3ccco3)c2C(N)=O)C1	VDR inhibitor inconclusive
CCCCC[C@H](O)/C=C/C=C\C/C=C\C=C\[C@@H](O)CCCC(=O)O	none (no result: Tb PFK block, PLK1 PBD inh, BRCA1 expr act)
CCOC(=O)CNc1ncnc2nc[nH]c12	none
CC(C(=O)N1CCCCC1)N(C)CC(=O)Nc1ccc(Cl)cc1 (centres undefined)	PLK1 PBD inh 11.9µM, VDR inhibitor inconclusive
Cc1ccc(-c2cc(-c3n[nH]c(=S)o3)c3ccccc3n2)cc1	PLK1 PBD inh 26.7µM
CC(=O)c1ccc(NCCC(=O)c2ccccc2)cc1	BRCA1 expr act 11.2µM
COc1cccc2c(=O)c(C(=O)NCCc3ccccc3)c[nH]c12	BRCA1 expr act 10µM (no result: Tb PFK block)
c1ccn2cc(CSc3nnc4ccccn34)nc2c1	BRCA1 expr act inconclusive
O=C(CCCNC(=O)c1ccc(Cl)cc1)NCc1ccc(F)cc1	PLK1 PBD inh 27µM, VDR inhibitor inconclusive
O=C(Nc1ccc(N2CCN(C(=O)c3ccco3)CC2)cc1)c1cc(Br)ccc1Cl	none
CC(C)(C)C(=O)Nc1nnc(SCc2cccc(F)c2)s1	BRCA1 expr act 14.1µM
O=C(c1ccco1)N1CCN(c2ccc(Cl)c(Cl)c2)CC1	BRCA1 expr act 12.6µM (no result: Tb PFK block)
ON=C1c2cc(OCCN3CCCCC3)ccc2-c2ccc(OCCN3CCCCC3)cc21	PLK1 PBD inh 19µM, VDR inhibitor inconclusive
O=C1NC2(CCCCCC2)C(=O)N1Cc1cccc([N+](=O)[O-])c1	PLK1 PBD inh 27µM, VDR inhibitor inconclusive
CSc1nnc2c(n1)OC1(Nc3ccccc3-2)C(=O)Nc2ccccc21 (centres undefined)	PLK1 PBD inh 26.7µM
CC(=O)c1ccc(NC(=O)c2sc3nc(N4CCOCC4)c4c(c3c2N)CCCC4)cc1	Tb PFK block inconclusive
CN(c1ccccc1)S(=O)(=O)c1cccc(NC(=O)c2cc3ccccc3oc2=O)c1	BRCA1 expr act 11.2µM
O=C1CCCC2=C1C(c1ccco1)Nc1ccc3ccccc3c12 (centres undefined)	Tb PFK block inconclusive, PLK1 PBD inh 23.8µM
O=C(c1ccco1)N1CCN(S(=O)(=O)c2ccccc2[N+](=O)[O-])CC1	PLK1 PBD inh 29.9µM
COc1ccc(CNC(=O)C(=O)NCc2cccnc2)cc1	none
Cc1c(C)c(C)c(/C=C/c2ccnc3ccccc23)c(C)c1C	none (no result: Tb PFK block, PLK1 PBD inh, VDR inhibitor)
CCCCC1(C)Cc2ccccc2C(=S)N1 (centres undefined)	none
Cc1cc(/C=C2\SC(=S)NC2=O)c(C)n1-c1ccc(O)cc1	BRCA1 expr act 2.2µM
NS(=O)(=O)c1ccc(O)c(NC(=O)c2ccc([N+](=O)[O-])o2)c1	Tb PFK block inconclusive, PLK1 PBD inh 4.23µM, VDR inhibitor inconclusive
Cc1ccc(-c2nn(CCC(=O)O)cc2/C=C\C(=O)c2ccc(Br)cc2)cc1	PLK1 PBD inh 37.7µM, VDR inhibitor 35.5µM
Cc1ccccc1CN(C)CC(=O)Nc1cccc(S(=O)(=O)N(C)c2ccccc2)c1	PLK1 PBD inh 26.7µM
CN(C)C(=S)c1ccc(N(C)C)cc1	PLK1 PBD inh 26.7µM, VDR inhibitor inconclusive
O=S1(=O)CC(N2CCN(CC3CC3)CC2)CN1C1CCCCC1 (centres undefined)	none (no result: Tb PFK block, VDR inhibitor)
Cc1ccc(CNC(=O)Cn2c(=O)n(-c3cccc(Cl)c3)c(=O)c3sc4ccccc4c32)cc1	none (no result: Tb PFK block, PLK1 PBD inh)
c1ccc(-c2n[nH]c3c2CCC3)cc1	none
Cc1ccc(Cl)cc1-n1c(=O)cc(N2CCN(c3ccccc3)CC2)[nH]c1=O	none (no result: Tb PFK block, PLK1 PBD inh, BRCA1 expr act)
Cc1cccc(OCCSc2nc(N)cc(N)n2)c1	PLK1 PBD inh 3.8µM, VDR inhibitor inconclusive
CCn1c(CCCCc2n[nH]c(=S)n2CC)n[nH]c1=S	none
CC(=O)c1cc(NC(=O)c2ccc(C)cc2)c(=O)oc1C	PLK1 PBD inh 11µM, VDR inhibitor inconclusive
COc1ccc(C2CC(c3ccccc3)Oc3c(C)ccc(C)c32)cc1 (centres undefined)	none (no result: Tb PFK block, PLK1 PBD inh, BRCA1 expr act)
Cc1ccc(-n2c(=O)c3c(cnn3C)n(Cc3ccc(Cl)cc3)c2=O)cc1	VDR inhibitor 89µM (no result: Tb PFK block, PLK1 PBD inh, BRCA1 expr act)
O=C(C1COc2ccccc2O1)N1CCCC1 (centres undefined)	none
